The record followed here is PubChem BioAssay (NCI).

Some test systems named below: DU-145 prostate; K-562 leukemia; MALME-3M melanoma; MDA-MB-231 breast; RXF 393 renal; SF-268 CNS; SF-295 CNS; SF-539 CNS; UACC-257 melanoma; M14 melanoma; HCT-15 colon; HT29 colon; SNB-75 CNS; SNB-19 CNS; U251 CNS; PC-3 prostate; SK-MEL-5 melanoma; UACC-62 melanoma; LOX IMVI melanoma; SK-MEL-28 melanoma.
Common to all, as to assay: NCI-60 one-dose screen, 48 h (100 = growth as untreated, 0 = no growth, -100 = all killed)
What all share (settings): 10 µM unless noted

SMILES strings stand for the structures. The panel holds about 83,000 compounds, 20% with a hit somewhere; the sample as a whole holds those more often.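 Compound tested at a single concentration for 48 hours in 96-well plates; a percent growth value below 10 was scored as active.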 Values without a mark were called inactive. Activity calls are given as the source filed them.

Turning to `O=C(CSc1nnc(-c2ccc(-c3nc4ccccc4[nH]3)cc2)o1)Nc1ccc(Br)cc1`, the growth with DU-145 prostate was 13.8%; in the experiment on K-562 leukemia, 11%; with MALME-3M melanoma, 31.9%; in the experiment with MDA-MB-231 breast, -29.1% (active); with RXF 393 renal, -62% (active); in the experiment with SF-268 CNS, 48.7%. Further, the growth is 53.8% in the experiment on SF-295 CNS; -89.8% (active) in the experiment with SF-539 CNS; 61.9% in the experiment with UACC-257 melanoma; -0.614% (active) in the experiment with M14 melanoma; 17.5% in the experiment with HCT-15 colon; 22.6% with HT29 colon. Besides, the growth with SNB-75 CNS was 63.3%; in the experiment on SNB-19 CNS it was -46.2% (active); with U251 CNS, -81.6% (active); with PC-3 prostate, 12.4%; in the experiment on SK-MEL-5 melanoma it was 21.6%; in the experiment with UACC-62 melanoma, 30.5%. Further, the growth in the experiment with LOX IMVI melanoma was -85.5% (active); with SK-MEL-28 melanoma, -63.6% (active).

For the molecule `CS(=O)(=O)Nc1cc(-c2ccc3ncnc(Nc4ccc(OCc5cccnc5)c(Cl)c4)c3c2)cnc1Cl`, the growth was 16.5% with DU-145 prostate; 9.57% (active) in the experiment with K-562 leukemia; -34.8% (active) with MALME-3M melanoma; -57.9% (active) in the experiment with MDA-MB-231 breast; 0.962% (active) with RXF 393 renal; 14.6% in the experiment on SF-268 CNS. Also, the growth in the experiment with SF-295 CNS is -14.9% (active); in the experiment with SF-539 CNS, -38% (active); in the experiment on UACC-257 melanoma it was 1.79% (active); in the experiment on M14 melanoma, 2.98% (active); in the experiment on HCT-15 colon, 13.1%; in the experiment with HT29 colon, 5.66% (active). Besides, the growth in the experiment with SNB-75 CNS was 10.7%; in the experiment with SNB-19 CNS, -0.382% (active); in the experiment on U251 CNS, -34.2% (active); with PC-3 prostate it was 3.42% (active); in the experiment on SK-MEL-5 melanoma it was -94.5% (active); with UACC-62 melanoma it was -64.3% (active). Moreover, the growth with LOX IMVI melanoma is -64.2% (active); in the experiment on SK-MEL-28 melanoma, -6.84% (active).

On to `COc1cc(C=O)ccc1OC(=O)c1cc(-c2ccc(C)cc2)n(-c2ccc(S(C)(=O)=O)cc2)n1`, for which the growth in the experiment on DU-145 prostate was 108%; in the experiment on K-562 leukemia, 86.5%; in the experiment on MALME-3M melanoma, 102%; in the experiment with MDA-MB-231 breast it was 97.3%; with RXF 393 renal it was 117%; with SF-268 CNS, 116%. Besides, the growth in the experiment on SF-295 CNS was 103%; with SF-539 CNS it was 105%; in the experiment with UACC-257 melanoma, 101%; in the experiment with M14 melanoma it was 109%; with HCT-15 colon, 96.7%; in the experiment with HT29 colon it was 113%. The growth with SNB-75 CNS was 104%; in the experiment on SNB-19 CNS, 90.3%; with U251 CNS, 100%; in the experiment with PC-3 prostate, 100%; with SK-MEL-5 melanoma, 100%; with UACC-62 melanoma it was 91.4%. The figures for the growth in the experiment on LOX IMVI melanoma and in the experiment with SK-MEL-28 melanoma were 98.8% and 113%, respectively.

`CNc1nc2ccccc2n2c(-c3ccc(O)c(O)c3)cnc12`: the growth in the experiment on DU-145 prostate is 2.32% (active); in the experiment with K-562 leukemia it was 11.1%; in the experiment with MALME-3M melanoma, 16%; with MDA-MB-231 breast, 20.9%; in the experiment with RXF 393 renal, -4.31% (active); in the experiment on SF-268 CNS, 5.12% (active). Moreover, the growth was 11% in the experiment on SF-295 CNS; -43% (active) with SF-539 CNS; 57.1% in the experiment with UACC-257 melanoma; -1% (active) with M14 melanoma; 5.19% (active) in the experiment on HCT-15 colon; 2.27% (active) in the experiment on HT29 colon. Further, the growth in the experiment on SNB-75 CNS was -15.5% (active); in the experiment with SNB-19 CNS, 27.5%; in the experiment with U251 CNS it was 6.12% (active); in the experiment on PC-3 prostate, 31.7%; in the experiment with SK-MEL-5 melanoma it was -23.6% (active); with UACC-62 melanoma it was 4.77% (active). Further, the growth was 5.44% (active) in the experiment on LOX IMVI melanoma and 23.3% with SK-MEL-28 melanoma.

On to `CS(=O)(=O)Nc1cc(-c2ccc3ncnc(N4CCc5cc(F)c(Cl)cc54)c3c2)cnc1Cl`, for which the growth with DU-145 prostate was 10.5%; with K-562 leukemia it was 35.8%; in the experiment with MALME-3M melanoma, -21.2% (active); with MDA-MB-231 breast it was -17.8% (active); with RXF 393 renal it was -5.59% (active); in the experiment with SF-268 CNS, 14.9%. The growth is -23.8% (active) in the experiment on SF-295 CNS; -22.7% (active) with SF-539 CNS; -2.81% (active) in the experiment on UACC-257 melanoma; 9.59% (active) in the experiment on M14 melanoma; 7.55% (active) with HCT-15 colon; 19.7% in the experiment with HT29 colon. For the same molecule, the growth with SNB-75 CNS was -17.7% (active); in the experiment on SNB-19 CNS it was 27%; with U251 CNS it was 17.8%; in the experiment with PC-3 prostate, 12.9%; in the experiment on SK-MEL-5 melanoma, -72.8% (active); in the experiment on UACC-62 melanoma it was -43.2% (active). The growth in the experiment with LOX IMVI melanoma was -29.2% (active); in the experiment on SK-MEL-28 melanoma, -0.47% (active).

For `Cc1ccc2nc(SCc3ccccc3F)n(-c3ccccc3)c(=O)c2c1`, the growth is 108% in the experiment on DU-145 prostate; 83.8% with K-562 leukemia; 118% in the experiment with MALME-3M melanoma; 76.1% with MDA-MB-231 breast; 104% in the experiment with RXF 393 renal; 113% with SF-268 CNS. For the same molecule, the growth in the experiment on SF-295 CNS is 89.5%; in the experiment on SF-539 CNS, 99.5%; in the experiment with UACC-257 melanoma, 106%; with M14 melanoma, 95.3%; with HCT-15 colon it was 83.3%; in the experiment with HT29 colon it was 78.7%. In addition, the growth is 156% in the experiment on SNB-75 CNS; 96.8% in the experiment with SNB-19 CNS; 99.4% in the experiment on U251 CNS; 77.9% in the experiment on PC-3 prostate; 93.9% with SK-MEL-5 melanoma; 74.3% with UACC-62 melanoma. The growth in the experiment on LOX IMVI melanoma is 84.9%; in the experiment with SK-MEL-28 melanoma it was 100%.

`O=C(Nc1nc2ccccc2s1)Nc1ccccc1Cl`: the growth with DU-145 prostate was 99.9%; in the experiment with K-562 leukemia, 86.2%; with MALME-3M melanoma, 79.7%; in the experiment on MDA-MB-231 breast, 51.9%; in the experiment on RXF 393 renal it was 73.8%; with SF-268 CNS, 77.3%. Further, the growth with SF-295 CNS was 45%; in the experiment with SF-539 CNS, 51%; in the experiment on UACC-257 melanoma, 98.8%; in the experiment on M14 melanoma, 93.7%; in the experiment on HCT-15 colon, 94.3%; in the experiment with HT29 colon, 98.5%. Besides, the growth in the experiment on SNB-75 CNS was 20.4%; in the experiment on SNB-19 CNS it was 70.4%; in the experiment with U251 CNS, 55.7%; with PC-3 prostate, 85.3%; in the experiment with SK-MEL-5 melanoma it was 95.3%; with UACC-62 melanoma, 93.8%. The growth with LOX IMVI melanoma is 79.4%; with SK-MEL-28 melanoma, 102%.
